{"source": "PubChem BioAssay (NCI)", "note": "Where “and” joins values, the source holds several entries; their conditions need not be identical. Equal values may be shown once. The panel holds about 83,000 compounds, 20% with a hit somewhere; the sample as a whole holds those more often.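 Method: cells in 96-well plates; compound added at one concentration; 48 h incubation; percent growth measured; values under 10 scored active.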 Calls of active or inactive are those of the source."}
{"tested_on": "MDA-MB-468 breast", "assay": "NCI-60 one-dose screen, 48 h (100 = growth as untreated, 0 = no growth, -100 = all killed)", "details": "10 µM unless noted"}
{"smiles": "C=C1CC[C@@H]2C(C)(C)[C@H](O)CC[C@@]2(C)[C@@H]1COc1ccc2ccc(=O)oc2c1", "growth": "44.1% (inactive)"}
{"smiles": "O=C(O)c1ccccc1C(=O)OC1CCCC2CCCC21", "note": "(stereo not given)", "growth": "102% (inactive)"}
{"smiles": "COc1cc(CN2CCC(N3CCCC3=O)c3ccccc32)cc(OC)c1OC", "note": "(stereo not given)", "growth": "36.3% (inactive)"}
{"smiles": "CCCCNc1nc(NN2C(=O)c3cccc4cccc(c34)C2=O)nc(-n2cnc3ccccc32)n1", "growth": "92.7% (inactive)"}
{"smiles": "O/N=C1\\c2ccccc2-c2ccc(F)cc21", "growth": "9.23% (active)"}
{"smiles": "CCCc1c(C)c2sc(=O)[nH]c2[nH]c1=O", "growth": "99.4% (inactive)"}
{"smiles": "O=C(NCCc1nccs1)c1cnc2c(S)cccc2c1", "growth": "16.5% (inactive)"}
{"smiles": "Cc1ccc(-n2cc(/C=C/C(=O)c3ccc(O)cc3)c(-c3ccc(S(C)(=O)=O)cc3)n2)cc1", "growth": "93.8% (inactive)"}
{"smiles": "Cc1ccc2nc(C[n+]3ccc4ccccc4c3)ccc2c1", "growth": "-3.95% (active)"}
{"smiles": "Cc1cc2nc(CC(=O)c3ccncc3)c(=O)[nH]c2cc1C", "growth": "102% (inactive)"}
{"smiles": "COC(=O)c1ccc2c(c1)nc(-c1ccc(Cl)cc1)n2-c1cc(C(C)(C)C)[nH]n1", "growth": "37.4% (inactive)"}
{"smiles": "CCN(CC)CCNc1cc(-c2cccc(OC(F)(F)F)c2)nc2ccc(N3CCCC3)cc12", "growth": "28.6% (inactive) and -38.3% (active) and 0.911% (active)"}
{"smiles": "COc1ccc(C(=O)/C=C/c2ccc(OCc3ccc(C)cc3)c(OC)c2)cc1OC", "growth": "49.9% (inactive)"}
{"smiles": "COC(c1ccc2c(c1)OCO2)C(C)Br", "note": "(stereo not given)", "growth": "93.4% (inactive)"}
{"smiles": "NCc1cn2cc(Cl)sc2n1", "growth": "101% (inactive)"}
